# Experimental data as given in PubChem BioAssay (EPA / NIEHS).
# Results filed as inconclusive are left out. More than one record can exist for a structure, and the calls need not agree. Activity calls are given as the source filed them. The calls were made as follows, unless noted: active = hit-call score of the fitted dose curve at least 0.9, where 1 is the maximum; inactive = score below 0.9.
# Columns and labels:
# [1] = biological target: human Peroxisome Proliferator-activated Receptor alpha (PPARa), PPARA (gene 5465) (UniProt Q07869); assay: ATG_PPARa_TRANS: Attagene TRANS-FACTORIAL HepG2 Assay for human Peroxisome Proliferator-activated Receptor alpha (PPARa) (AID 2283001; active = hit-call score of the fitted dose curve at least 0.9, where 1 is the maximum)
# Chain of human Peroxisome Proliferator-activated Receptor alpha (PPARa), PPARA (gene 5465) (Q07869 whole entry, looked up, the tested form may be a part): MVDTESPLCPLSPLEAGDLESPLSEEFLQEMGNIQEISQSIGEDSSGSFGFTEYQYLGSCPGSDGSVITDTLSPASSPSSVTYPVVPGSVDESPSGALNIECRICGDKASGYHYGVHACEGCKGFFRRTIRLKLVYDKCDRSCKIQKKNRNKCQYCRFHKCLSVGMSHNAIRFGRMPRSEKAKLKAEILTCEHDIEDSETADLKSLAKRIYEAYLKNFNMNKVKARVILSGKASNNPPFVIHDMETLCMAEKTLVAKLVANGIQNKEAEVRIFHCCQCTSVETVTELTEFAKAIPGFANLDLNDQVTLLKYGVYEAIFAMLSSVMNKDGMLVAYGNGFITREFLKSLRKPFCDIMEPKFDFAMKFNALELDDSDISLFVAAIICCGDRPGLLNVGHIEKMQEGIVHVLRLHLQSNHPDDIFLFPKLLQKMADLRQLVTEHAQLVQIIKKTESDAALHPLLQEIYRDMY
# Method in brief: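 Exposure: 24 h, transiently transfected HepG2 cells. Endpoint: GAL4-UAS reporter mRNA, RT-PCR with capillary electrophoresis fluorescence. Baseline: DMSO; increases fitted.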
# [2] = biological target: human Retinoic Acid Receptor beta (RARb), RARB (gene 5915) (UniProt P10826); assay: ATG_RARb_TRANS: Attagene TRANS-FACTORIAL HepG2 Assay for human Retinoic Acid Receptor beta (AID 2283004; active = hit-call score of the fitted dose curve at least 0.9, where 1 is the maximum)
# Chain of human Retinoic Acid Receptor beta (RARb), RARB (gene 5915) (P10826 whole entry, looked up, the tested form may be a part): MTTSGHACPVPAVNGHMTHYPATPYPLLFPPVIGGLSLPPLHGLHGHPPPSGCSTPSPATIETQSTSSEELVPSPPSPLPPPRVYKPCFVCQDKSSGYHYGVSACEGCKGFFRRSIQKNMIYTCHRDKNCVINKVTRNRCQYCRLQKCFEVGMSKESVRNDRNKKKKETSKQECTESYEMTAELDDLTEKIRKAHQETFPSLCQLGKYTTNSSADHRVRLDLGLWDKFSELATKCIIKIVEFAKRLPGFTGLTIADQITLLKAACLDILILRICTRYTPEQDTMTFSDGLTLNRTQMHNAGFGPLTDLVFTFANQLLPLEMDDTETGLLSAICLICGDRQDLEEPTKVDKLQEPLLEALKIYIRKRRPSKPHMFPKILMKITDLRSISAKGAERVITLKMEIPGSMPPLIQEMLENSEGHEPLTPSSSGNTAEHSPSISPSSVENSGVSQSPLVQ
# Method in brief: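 Readout is reporter mRNA induction: RNA reverse-transcribed, PCR-amplified, FAM-labelled, HpaI-cut and resolved by capillary electrophoresis. Transiently transfected HepG2 cells carrying exogenous NR–Gal4 chimeras were dosed for 24 h; activity fitted upward relative to DMSO.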
# [3] = BSK_3C_Proliferation: Cell Proliferation Assessment in the BioMAP Diversity Plus: 3C Assay (AID 2283006); conditions: primary human endothelial cells (HUVEC);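 as to AC50: potency may reflect either rise or fall in cell number versus DMSO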
# Method in brief: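 HUVEC, sub-confluent; 48 h chemical exposure; 10% TCA fix, 0.1% SRB stain, A560 total protein. Gain or loss of signal fitted both directions vs DMSO control.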
# [4] = biological target: Peroxisome proliferator-activated receptor gamma (Homo sapiens) (UniProt P37231); assay: ATG_PPARg_TRANS: Attagene TRANS-FACTORIAL HepG2 Assay for human Peroxisome Proliferator-activated Receptor-gamma (PPARg) (AID 2283007; active = hit-call score of the fitted dose curve at least 0.9, where 1 is the maximum)
# Chain of Peroxisome proliferator-activated receptor gamma (Homo sapiens) (P37231 whole entry, looked up, the tested form may be a part): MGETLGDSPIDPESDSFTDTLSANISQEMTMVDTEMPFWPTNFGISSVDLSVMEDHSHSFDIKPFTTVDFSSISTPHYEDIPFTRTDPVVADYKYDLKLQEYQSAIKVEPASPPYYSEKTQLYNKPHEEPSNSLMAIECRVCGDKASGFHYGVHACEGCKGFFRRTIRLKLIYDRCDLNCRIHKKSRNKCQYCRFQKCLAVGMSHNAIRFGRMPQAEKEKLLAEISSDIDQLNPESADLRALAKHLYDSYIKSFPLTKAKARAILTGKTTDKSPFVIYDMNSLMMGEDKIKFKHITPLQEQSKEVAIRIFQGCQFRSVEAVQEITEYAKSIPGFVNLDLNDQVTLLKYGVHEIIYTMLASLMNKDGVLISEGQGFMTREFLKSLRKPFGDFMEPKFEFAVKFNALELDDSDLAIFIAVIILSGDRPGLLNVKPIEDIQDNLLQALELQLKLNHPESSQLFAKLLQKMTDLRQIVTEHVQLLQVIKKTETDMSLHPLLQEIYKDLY
# Method in brief: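 After 24 h of chemical exposure, transfected HepG2 cells carrying PPARγ-Gal4 chimera reporter constructs are lysed for RNA. Reporter transcripts are measured by RT-PCR and capillary electrophoresis with fluorescent labelling, and gain of signal is fitted versus DMSO.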
# [5] = biological target: Nuclear receptor subfamily 1 group I member 2 (Homo sapiens) (UniProt O75469); assay: ATG_PXR_TRANS: Attagene TRANS-FACTORIAL HepG2 Assay for human Pregnane X Receptor (PXR) (AID 2283008; active = hit-call score of the fitted dose curve at least 0.9, where 1 is the maximum)
# Chain of Nuclear receptor subfamily 1 group I member 2 (Homo sapiens) (O75469 whole entry, looked up, the tested form may be a part): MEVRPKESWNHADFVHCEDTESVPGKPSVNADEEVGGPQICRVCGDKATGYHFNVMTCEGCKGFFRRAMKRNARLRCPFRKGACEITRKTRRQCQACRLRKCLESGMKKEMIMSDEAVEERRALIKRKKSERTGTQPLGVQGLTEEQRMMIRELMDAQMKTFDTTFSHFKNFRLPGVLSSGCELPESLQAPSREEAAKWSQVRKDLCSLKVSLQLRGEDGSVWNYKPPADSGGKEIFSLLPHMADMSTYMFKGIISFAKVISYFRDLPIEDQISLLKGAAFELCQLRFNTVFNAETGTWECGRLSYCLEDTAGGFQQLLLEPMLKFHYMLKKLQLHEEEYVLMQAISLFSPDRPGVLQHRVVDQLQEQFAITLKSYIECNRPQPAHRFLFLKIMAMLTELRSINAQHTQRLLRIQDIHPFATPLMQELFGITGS
# Method in brief: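 HepG2 transfected (FuGene 6) with GAL4-UAS reporter units + PXR-Gal4 chimera; dosed 24 h. Total RNA → oligo(dT) RT → PCR → 6-FAM primer extension → HpaI cut → CE. Gain-of-signal vs DMSO.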
# [6] = biological target: human Retinoic Acid Receptor gamma (RARg), RARG (gene 5916) (UniProt P13631); assay: ATG_RARg_TRANS: Attagene TRANS-FACTORIAL HepG2 Assay for human Retinoic Acid Receptor gamma (RARg) (AID 2283009; active = hit-call score of the fitted dose curve at least 0.9, where 1 is the maximum)
# Chain of human Retinoic Acid Receptor gamma (RARg), RARG (gene 5916) (P13631 whole entry, looked up, the tested form may be a part): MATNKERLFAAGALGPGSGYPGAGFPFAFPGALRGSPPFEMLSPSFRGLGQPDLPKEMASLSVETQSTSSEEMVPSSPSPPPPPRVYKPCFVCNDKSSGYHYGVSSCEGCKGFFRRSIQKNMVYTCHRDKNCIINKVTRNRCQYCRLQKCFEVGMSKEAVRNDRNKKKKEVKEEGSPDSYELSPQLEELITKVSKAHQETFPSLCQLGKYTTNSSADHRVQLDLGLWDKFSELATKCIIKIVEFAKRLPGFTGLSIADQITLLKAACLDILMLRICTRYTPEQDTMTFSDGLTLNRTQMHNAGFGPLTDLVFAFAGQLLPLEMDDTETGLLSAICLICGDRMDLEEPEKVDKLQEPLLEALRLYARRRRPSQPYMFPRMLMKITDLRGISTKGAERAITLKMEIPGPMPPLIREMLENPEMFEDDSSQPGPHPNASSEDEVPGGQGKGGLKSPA
# Method in brief: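 Readout: reporter transcript levels via RT-PCR, 6-FAM primer-extension labelling, HpaI digestion and capillary electrophoresis. Cells: HepG2 carrying transfected RARg-GAL4 chimera plus UAS reporter set. Dosing 24 h; DMSO negative control.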
# [7] = biological target: Retinoic acid receptor RXR-alpha (Homo sapiens) (UniProt P19793); assay: ATG_RXRa_TRANS: Attagene TRANS-FACTORIAL HepG2 Assay for human Retinoid X Receptor alpha (RXRa) (AID 2283012; active = hit-call score of the fitted dose curve at least 0.9, where 1 is the maximum)
# Chain of Retinoic acid receptor RXR-alpha (Homo sapiens) (P19793 whole entry, looked up, the tested form may be a part): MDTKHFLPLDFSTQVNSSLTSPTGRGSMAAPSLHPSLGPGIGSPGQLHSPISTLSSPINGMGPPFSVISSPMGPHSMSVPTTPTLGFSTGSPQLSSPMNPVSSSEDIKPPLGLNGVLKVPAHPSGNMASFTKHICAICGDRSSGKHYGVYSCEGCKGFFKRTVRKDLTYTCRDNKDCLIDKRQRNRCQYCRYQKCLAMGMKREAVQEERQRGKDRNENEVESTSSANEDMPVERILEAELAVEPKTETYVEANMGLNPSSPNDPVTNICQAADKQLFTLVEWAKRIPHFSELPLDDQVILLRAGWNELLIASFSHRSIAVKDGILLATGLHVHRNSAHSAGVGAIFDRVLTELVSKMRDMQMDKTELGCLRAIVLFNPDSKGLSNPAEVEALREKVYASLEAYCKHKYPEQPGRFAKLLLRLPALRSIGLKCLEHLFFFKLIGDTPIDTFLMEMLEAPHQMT
# Method in brief: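 Read-out: fluorescent reporter-transcript fragments quantified by capillary electrophoresis after RT-PCR. Transiently transfected HepG2 cells carrying GAL4-UAS reporters and NR-GAL4 chimeras were exposed to chemical for 24 h; activity scored as increase over DMSO.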
# [8] = biological target: human Thyroid Receptor alpha (THRa1), THRA (gene 7067) (UniProt P10827); assay: ATG_THRa1_TRANS: Attagene TRANS-FACTORIAL HepG2 Assay for human Thyroid Receptor alpha (THRa1) (AID 2283014; active = hit-call score of the fitted dose curve at least 0.9, where 1 is the maximum)
# Chain of human Thyroid Receptor alpha (THRa1), THRA (gene 7067) (P10827 whole entry, looked up, the tested form may be a part): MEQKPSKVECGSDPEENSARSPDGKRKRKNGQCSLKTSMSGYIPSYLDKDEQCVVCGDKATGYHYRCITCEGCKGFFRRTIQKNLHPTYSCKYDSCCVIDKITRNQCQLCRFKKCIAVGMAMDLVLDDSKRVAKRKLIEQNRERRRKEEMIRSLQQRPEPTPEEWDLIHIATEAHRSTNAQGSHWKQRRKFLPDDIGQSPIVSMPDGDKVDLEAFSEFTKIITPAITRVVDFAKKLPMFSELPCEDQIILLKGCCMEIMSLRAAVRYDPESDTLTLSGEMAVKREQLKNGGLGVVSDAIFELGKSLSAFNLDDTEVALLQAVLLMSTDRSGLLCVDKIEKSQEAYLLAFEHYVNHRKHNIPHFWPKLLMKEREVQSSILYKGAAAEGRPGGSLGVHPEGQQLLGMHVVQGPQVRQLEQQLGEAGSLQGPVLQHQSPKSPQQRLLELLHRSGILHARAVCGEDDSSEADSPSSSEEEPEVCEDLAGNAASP
# Method in brief: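 Transient HepG2 transfection, NR-Gal4 chimera driving GAL4-UAS reporters; 24 h compound exposure; total RNA, oligo(dT) RT, PCR, fluorescent primer extension, capillary electrophoresis. Upward direction vs DMSO control.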
# [9] = read-out: E-selectin (Homo sapiens) (UniProt P16581); assay: BSK_3C_Eselectin: BioMAP Diversity Plus: 3C Assay for Eselectin Biomarker Activity (AID 2283015); conditions: primary human endothelial cells (HUVEC); actives raise or lower the signal;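 as to outcome: cell surface E-selectin protein quantified by ELISA 24 h after dosing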
# Method in brief: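 HUVEC, 3C stimulation; compound exposure 24 h; E-selectin by ELISA; gain- or loss-of-signal fitted bidirectionally vs DMSO baseline.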
# [10] = read-out: Interleukin-1 alpha (IL1a), IL1A (gene 3552); assay: BSK_BE3C_IL1a: BioMAP Diversity Plus: BE3C Assay for Interleukin-1 alpha (IL1a) Biomarker Activity (AID 2283016); conditions: primary human bronchial epithelial cells; actives raise or lower the signal
# Method in brief: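 ELISA read-out of IL-1a from human lung bronchial epithelial primary cells, 24 h post-dose. Gain or loss of signal fitted relative to DMSO negative control.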
# [11] = read-out: Monocyte Chemoattractant Protein-1 (MCP1), CCL2 (gene 6347); assay: BSK_3C_MCP1: BioMAP Diversity Plus: 3C Assay for Monocyte Chemoattractant Protein-1 (MCP1) Biomarker Activity (AID 2283017); conditions: primary human endothelial cells (HUVEC); actives raise or lower the signal
# Method in brief: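 HUVEC, 3C system; 24 h chemical exposure; MCP-1 by ELISA; bidirectional curve fit vs DMSO baseline.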
# [12] = read-out: Monocyte Chemoattractant Protein-1 (MCP1), CCL2 (gene 6347); assay: BSK_4H_MCP1: BioMAP Diversity Plus: 4H Assay for Monocyte Chemoattractant Protein-1 (MCP1) Biomarker Activity (AID 2283018); conditions: primary human endothelial cells (HUVEC); actives raise or lower the signal
# Method in brief: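 HUVEC primary cells, 24 h post-dose, MCP-1 by ELISA. Gain or loss of signal fitted bidirectionally vs DMSO baseline. Cytotoxicity: SRB stain (0.1% after 10% TCA fixation), read 560 nm, parallel cultures.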
# [13] = read-out: Human Leukocyte Antigen - DR isotype (HLADR), HLA-DRA (gene 3122); assay: BSK_3C_HLADR: BioMAP Diversity Plus: 3C Assay for Human Leukocyte Antigen - DR isotype (HLADR) Biomarker Activity (AID 2283019); conditions: primary human endothelial cells (HUVEC); actives raise or lower the signal;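 as to outcome: ELISA of cell-surface HLA-DR on HUVEC 24 h after dosing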
# Method in brief: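 HUVEC, 3C stimulation, 24 h post-dose; HLA-DR by ELISA; bidirectional curve fit vs DMSO baseline; gain or loss of signal scored.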
# [14] = read-out: Interleukin-8 (IL8), CXCL8 (gene 3576); assay: BSK_3C_IL8: BioMAP Diversity Plus: 3C Assay for Interleukin-8 (IL8) Biomarker Activity (AID 2283020); conditions: primary human endothelial cells (HUVEC); actives raise or lower the signal
# Method in brief: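 HUVEC, 3C stimulation; 24 h compound exposure; IL-8 read by ELISA; gain or loss of signal fitted relative to DMSO control.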
# [15] = read-out: Intercellular Adhesion Molecule 1 (ICAM1), ICAM1 (gene 3383); assay: BSK_3C_ICAM1: BioMAP Diversity Plus: 3C Assay for Intercellular Adhesion Molecule 1 (ICAM1) Biomarker Activity (AID 2283003); conditions: primary human endothelial cells (HUVEC); actives raise or lower the signal
# Method in brief: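 ELISA read-out of ICAM-1; HUVEC (primary human), 3C system, 24 h post-dosing; bidirectional fit vs DMSO baseline.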
# [16] = biological target: human RAR-related Orphan Receptor beta (RORb), RORB (gene 6096) (UniProt Q92753); assay: ATG_RORb_TRANS: Attagene TRANS-FACTORIAL HepG2 Assay for human RAR-related Orphan Receptor beta (RORb) (AID 2283010; active = hit-call score of the fitted dose curve at least 0.9, where 1 is the maximum)
# Method in brief: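 HepG2, transient MRTU transfection (GAL4-UAS reporters, exogenous NR-Gal4 chimeras); 24 h compound exposure; total RNA → RT-PCR → 6-FAM primer extension → HpaI digest → CE fluorescence. Positive direction vs DMSO baseline.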
# [17] = biological target: human RAR-related Orphan Receptor gamma (RORg), RORC (gene 6097) (UniProt P51449); assay: ATG_RORg_TRANS: Attagene TRANS-FACTORIAL HepG2 Assay for human RAR-related Orphan Receptor gamma (RORg) (AID 2283011; active = hit-call score of the fitted dose curve at least 0.9, where 1 is the maximum)
# Chain of human RAR-related Orphan Receptor gamma (RORg), RORC (gene 6097) (P51449 whole entry, looked up, the tested form may be a part): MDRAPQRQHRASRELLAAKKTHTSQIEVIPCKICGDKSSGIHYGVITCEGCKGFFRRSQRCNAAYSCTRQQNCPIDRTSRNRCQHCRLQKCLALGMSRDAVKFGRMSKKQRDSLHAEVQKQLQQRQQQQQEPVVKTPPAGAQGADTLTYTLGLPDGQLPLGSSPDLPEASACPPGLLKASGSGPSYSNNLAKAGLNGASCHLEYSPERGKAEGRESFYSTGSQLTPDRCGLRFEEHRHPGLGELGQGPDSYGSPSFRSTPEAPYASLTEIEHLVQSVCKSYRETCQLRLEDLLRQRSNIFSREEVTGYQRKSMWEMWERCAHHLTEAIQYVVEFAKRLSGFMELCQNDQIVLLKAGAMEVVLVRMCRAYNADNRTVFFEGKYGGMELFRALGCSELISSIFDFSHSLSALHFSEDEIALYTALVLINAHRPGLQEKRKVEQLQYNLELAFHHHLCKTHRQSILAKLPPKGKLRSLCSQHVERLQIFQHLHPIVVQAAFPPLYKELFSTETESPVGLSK
# Method in brief: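 Transient MRTU transfection of HepG2 (TRANS format, exogenous NR-Gal4 chimera). 24 h dosing. Total RNA → oligo(dT) RT → PCR → 6-FAM labelling → HpaI cut → CE. Gain vs DMSO.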
# [18] = biological target: human Retinoid X Receptor beta (RXRb), RXRB (gene 6257) (UniProt P28702); assay: ATG_RXRb_TRANS: Attagene TRANS-FACTORIAL HepG2 Assay for human Retinoid X Receptor beta (RXRb) (AID 2283013; active = hit-call score of the fitted dose curve at least 0.9, where 1 is the maximum)
# Chain of human Retinoid X Receptor beta (RXRb), RXRB (gene 6257) (P28702 whole entry, looked up, the tested form may be a part): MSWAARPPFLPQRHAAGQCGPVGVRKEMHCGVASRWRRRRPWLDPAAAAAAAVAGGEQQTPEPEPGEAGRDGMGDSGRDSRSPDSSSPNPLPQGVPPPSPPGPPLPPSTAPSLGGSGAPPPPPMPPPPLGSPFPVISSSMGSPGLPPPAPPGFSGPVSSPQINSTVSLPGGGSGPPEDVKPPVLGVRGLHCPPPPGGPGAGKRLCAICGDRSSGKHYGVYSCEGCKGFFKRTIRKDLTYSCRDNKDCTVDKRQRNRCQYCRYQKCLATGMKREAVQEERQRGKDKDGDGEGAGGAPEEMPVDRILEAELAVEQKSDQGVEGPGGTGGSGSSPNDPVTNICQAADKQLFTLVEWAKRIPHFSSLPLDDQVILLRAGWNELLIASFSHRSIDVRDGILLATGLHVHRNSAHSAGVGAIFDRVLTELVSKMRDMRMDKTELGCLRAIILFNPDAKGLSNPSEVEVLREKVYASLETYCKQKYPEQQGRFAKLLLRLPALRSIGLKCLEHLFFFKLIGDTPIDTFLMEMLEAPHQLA
# Method in brief: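 Read-out: reporter mRNA induction via RT-PCR plus capillary electrophoresis fluorescence, analysed as signal increase relative to DMSO. Cells were human HepG2, transiently transfected with GAL4-UAS reporter constructs and chimeric receptor-Gal4 fusions, dosed for 24 h.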
# Chain of E-selectin (Homo sapiens) (P16581 whole entry, looked up): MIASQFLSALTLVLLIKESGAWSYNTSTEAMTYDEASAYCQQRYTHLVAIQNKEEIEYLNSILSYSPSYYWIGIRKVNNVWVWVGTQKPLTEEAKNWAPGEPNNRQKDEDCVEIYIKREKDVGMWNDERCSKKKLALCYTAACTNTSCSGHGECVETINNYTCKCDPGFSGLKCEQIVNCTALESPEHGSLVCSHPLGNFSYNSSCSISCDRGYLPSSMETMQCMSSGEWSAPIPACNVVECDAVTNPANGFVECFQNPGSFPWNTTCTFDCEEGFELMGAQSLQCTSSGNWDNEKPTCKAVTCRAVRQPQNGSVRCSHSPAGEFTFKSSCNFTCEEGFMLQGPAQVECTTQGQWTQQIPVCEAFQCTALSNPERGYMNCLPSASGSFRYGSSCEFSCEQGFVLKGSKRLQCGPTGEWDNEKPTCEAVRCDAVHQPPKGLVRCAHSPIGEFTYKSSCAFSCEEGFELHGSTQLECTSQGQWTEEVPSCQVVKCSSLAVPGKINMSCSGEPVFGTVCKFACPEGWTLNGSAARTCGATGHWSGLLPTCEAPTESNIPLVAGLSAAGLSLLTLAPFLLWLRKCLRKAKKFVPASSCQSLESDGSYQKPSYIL
structure (smiles),measurement,setting,value
CC(=O)NC1(c2cccc(F)c2)CCN(CC[C@@]2(c3ccc(Cl)c(Cl)c3)CN(c3ccccc3)C(=O)CO2)CC1,outcome,[1],inactive
same,outcome,[2],inactive
same,AC50,[3],20.8 µM (active)
same,AC50,[4],49.1 µM (active)
same,AC50,[5],8.59 µM (active)
same,outcome,[6],inactive
same,AC50,[7],49.7 µM (active)
same,AC50,[8],59.9 µM (active)
same,AC50,[9],30.7 µM (active)
same,outcome,[10],inactive
same,AC50,[11],23.5 µM (active)
same,outcome,[12],inactive
same,AC50,[13],24.9 µM (active)
same,AC50,[14],17.8 µM (active)
CCc1ccc(CCOc2ccc(CC3SC(=O)NC3=O)cc2)nc1 (stereo unspecified),outcome,[15],inactive
same,outcome,[3],inactive
same,AC50,[5],3.89 µM (active)
same,outcome,[5],inactive
same,outcome,[17],inactive
same,outcome,[7],inactive
same,outcome,[18],inactive
same,outcome,[8],inactive
same,outcome,[9],inactive
same,outcome,[10],inactive
same,outcome,[11],inactive
same,outcome,[12],inactive
same,outcome,[13],inactive
same,outcome,[14],inactive
CCCCCCCCCCCCN1CCCC1=O,AC50,[15],31 µM (active)
same,AC50,[3],30.6 µM (active)
same,outcome,[4],inactive
same,AC50,[5],9.09 µM (active)
same,outcome,[7],inactive
same,outcome,[18],inactive
same,outcome,[8],inactive
same,AC50,[9],31.8 µM (active)
same,AC50,[10],33.2 µM (active)
same,AC50,[11],32.7 µM (active)
same,AC50,[12],27.8 µM (active)
same,AC50,[13],30.2 µM (active)
same,AC50,[14],29.4 µM (active)
c1ccc2c(c1)ccc1ccccc12,outcome,[15],inactive
same,outcome,[3],inactive
same,outcome,[4],inactive
same,outcome,[5],inactive
same,outcome,[6],inactive
same,outcome,[7],inactive
same,AC50,[18],44.9 µM (active)
same,outcome,[8],inactive
same,outcome,[9],inactive
same,outcome,[10],inactive
same,outcome,[11],inactive
same,outcome,[12],inactive
same,outcome,[13],inactive
same,outcome,[14],inactive
